From PMC11006913
Substitutions are numbered along the chain they refer to.

Key:
Assay in all cases: PBM; 200 nM protein, PBS
Conditions in all cases: dsDNA, one strand shown
VENTX [1] = biological target: T1, VENTX (Homo sapiens, UniProt O95231 78-163, R121Q)
T1 sequence: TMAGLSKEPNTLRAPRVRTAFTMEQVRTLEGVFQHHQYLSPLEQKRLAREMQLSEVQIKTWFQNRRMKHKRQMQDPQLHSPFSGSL

ALX4 = ALX4 (Homo sapiens, UniProt Q9H161 200-286)
PRRX1 [2] = biological target: PRRX1 (Homo sapiens, UniProt P54821 80-166, F113S)
VENTX [3] = biological target: T2, VENTX (Homo sapiens, UniProt O95231 78-163, Y115F)
T2 sequence: T1 sequence with Y38F, Q44R

HOXA2 [4] = biological target: HOXA2 (Homo sapiens, UniProt O43364 129-215, R185T)
PAX4 = biological target: T3, PAX4 (Homo sapiens, UniProt O43316 9-242, R200Q)
T3 sequence: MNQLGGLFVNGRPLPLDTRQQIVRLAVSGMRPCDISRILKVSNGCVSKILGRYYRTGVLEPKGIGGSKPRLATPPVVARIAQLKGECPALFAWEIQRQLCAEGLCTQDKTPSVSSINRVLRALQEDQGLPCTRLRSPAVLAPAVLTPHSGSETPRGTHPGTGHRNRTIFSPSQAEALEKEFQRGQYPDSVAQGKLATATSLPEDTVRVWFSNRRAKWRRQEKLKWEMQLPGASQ

HOXA2 [5] = biological target: HOXA2 (Homo sapiens, UniProt O43364 129-215, R185K)
MSX2 [6] = biological target: MSX2 (Homo sapiens, UniProt P35548 130-214)
MSX2 [7] = biological target: MSX2 (Homo sapiens, UniProt P35548 130-214, F161Y)
VAX1 [8] = biological target: VAX1 (Homo sapiens, UniProt Q5SQQ9 86-172, T142I)
PRRX1 [9] = biological target: PRRX1 (Homo sapiens, UniProt P54821 80-166)
VAX1 [10] = biological target: VAX1 (Homo sapiens, UniProt Q5SQQ9 86-172, K157R)
HOXA4 = HOXA4 (Homo sapiens, UniProt Q00056 201-287, W262F)
HOXA4, sequence (Q00056 201-287 W262F): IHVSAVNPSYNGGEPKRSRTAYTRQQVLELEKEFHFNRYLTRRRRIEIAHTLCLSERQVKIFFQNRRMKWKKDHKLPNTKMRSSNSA

MSX2 (Homo sapiens, UniProt P35548 130-214, F161Y), sequence (P35548 130-214 F161Y): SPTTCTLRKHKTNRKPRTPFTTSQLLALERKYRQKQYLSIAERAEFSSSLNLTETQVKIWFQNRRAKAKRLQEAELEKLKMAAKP
MSX2 (Homo sapiens, UniProt P35548 130-214), sequence (P35548 130-214): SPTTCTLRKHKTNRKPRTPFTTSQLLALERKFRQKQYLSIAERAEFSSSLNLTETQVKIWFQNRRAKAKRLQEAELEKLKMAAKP
VAX1 (Homo sapiens, UniProt Q5SQQ9 86-172, K157R), sequence (Q5SQQ9 86-172 K157R): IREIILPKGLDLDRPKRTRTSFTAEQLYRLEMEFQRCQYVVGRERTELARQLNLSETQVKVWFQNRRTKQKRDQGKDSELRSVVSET
VAX1 (Homo sapiens, UniProt Q5SQQ9 86-172, T142I), sequence (Q5SQQ9 86-172 T142I): as the sequence (Q5SQQ9 86-172 K157R) above, with T57I, R72K counted along it
ALX4, sequence (Q9H161 200-286): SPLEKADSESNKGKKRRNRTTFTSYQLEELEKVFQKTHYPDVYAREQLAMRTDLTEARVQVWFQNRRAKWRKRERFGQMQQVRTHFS
PRRX1 (Homo sapiens, UniProt P54821 80-166, F113S), sequence (P54821 80-166 F113S): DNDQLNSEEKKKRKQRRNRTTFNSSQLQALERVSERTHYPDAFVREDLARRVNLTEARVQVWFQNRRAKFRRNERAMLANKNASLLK
PRRX1 (Homo sapiens, UniProt P54821 80-166), sequence (P54821 80-166): as the sequence (P54821 80-166 F113S) above, with S34F counted along it
HOXA2 (Homo sapiens, UniProt O43364 129-215, R185T), sequence (O43364 129-215 R185T): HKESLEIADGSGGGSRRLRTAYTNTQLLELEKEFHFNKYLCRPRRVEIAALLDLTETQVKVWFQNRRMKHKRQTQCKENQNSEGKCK
HOXA2 (Homo sapiens, UniProt O43364 129-215, R185K), sequence (O43364 129-215 R185K): as the sequence (O43364 129-215 R185T) above, with T57K counted along it

Sequence	binding signal (VENTX [1])	binding signal (ALX4)	binding signal (PRRX1 [2])	binding signal (VENTX [3])	binding signal (HOXA2 [4])	binding signal (PAX4)	binding signal (HOXA2 [5])	binding signal (MSX2 [6])	binding signal (MSX2 [7])	binding signal (VAX1 [8])	binding signal (PRRX1 [9])	binding signal (VAX1 [10])	binding signal (HOXA4)
CCAATTAG	12.3 upbm affinity estimate (log intensity, higher = more binding, comparable within an allelic series)	14.1 upbm affinity estimate (log intensity, higher = more binding, comparable within an allelic series)	11.2 upbm affinity estimate (log intensity, higher = more binding, comparable within an allelic series)	11.9 upbm affinity estimate (log intensity, higher = more binding, comparable within an allelic series)	12.9 upbm affinity estimate (log intensity, higher = more binding, comparable within an allelic series)	12.2 upbm affinity estimate (log intensity, higher = more binding, comparable within an allelic series)	13.3 upbm affinity estimate (log intensity, higher = more binding, comparable within an allelic series)	14 upbm affinity estimate (log intensity, higher = more binding, comparable within an allelic series)	13.7 upbm affinity estimate (log intensity, higher = more binding, comparable within an allelic series)	12.6 upbm affinity estimate (log intensity, higher = more binding, comparable within an allelic series)	13.4 upbm affinity estimate (log intensity, higher = more binding, comparable within an allelic series)	12.9 upbm affinity estimate (log intensity, higher = more binding, comparable within an allelic series)	–
GCCAATTA	11.8 upbm affinity estimate (log intensity, higher = more binding, comparable within an allelic series)	14 upbm affinity estimate (log intensity, higher = more binding, comparable within an allelic series)	11.2 upbm affinity estimate (log intensity, higher = more binding, comparable within an allelic series)	11.5 upbm affinity estimate (log intensity, higher = more binding, comparable within an allelic series)	12.6 upbm affinity estimate (log intensity, higher = more binding, comparable within an allelic series)	11.9 upbm affinity estimate (log intensity, higher = more binding, comparable within an allelic series)	–	14 upbm affinity estimate (log intensity, higher = more binding, comparable within an allelic series)	13.6 upbm affinity estimate (log intensity, higher = more binding, comparable within an allelic series)	12.4 upbm affinity estimate (log intensity, higher = more binding, comparable within an allelic series)	13.3 upbm affinity estimate (log intensity, higher = more binding, comparable within an allelic series)	12.6 upbm affinity estimate (log intensity, higher = more binding, comparable within an allelic series)	–
CCAATTAC	–	13.8 upbm affinity estimate (log intensity, higher = more binding, comparable within an allelic series)	11.1 upbm affinity estimate (log intensity, higher = more binding, comparable within an allelic series)	–	–	–	–	13.9 upbm affinity estimate (log intensity, higher = more binding, comparable within an allelic series)	13.5 upbm affinity estimate (log intensity, higher = more binding, comparable within an allelic series)	–	13.4 upbm affinity estimate (log intensity, higher = more binding, comparable within an allelic series)	–	–
AATTAAAT	–	13.9 upbm affinity estimate (log intensity, higher = more binding, comparable within an allelic series)	11.3 upbm affinity estimate (log intensity, higher = more binding, comparable within an allelic series)	–	–	12.2 upbm affinity estimate (log intensity, higher = more binding, comparable within an allelic series)	–	13.6 upbm affinity estimate (log intensity, higher = more binding, comparable within an allelic series)	13.1 upbm affinity estimate (log intensity, higher = more binding, comparable within an allelic series)	–	13.4 upbm affinity estimate (log intensity, higher = more binding, comparable within an allelic series)	–	11.4 upbm affinity estimate (log intensity, higher = more binding, comparable within an allelic series)
AATTAAGA	–	13.6 upbm affinity estimate (log intensity, higher = more binding, comparable within an allelic series)	11.2 upbm affinity estimate (log intensity, higher = more binding, comparable within an allelic series)	–	–	11.9 upbm affinity estimate (log intensity, higher = more binding, comparable within an allelic series)	–	–	–	–	–	–	11.6 upbm affinity estimate (log intensity, higher = more binding, comparable within an allelic series)
AACTAATT	–	13.7 upbm affinity estimate (log intensity, higher = more binding, comparable within an allelic series)	11.1 upbm affinity estimate (log intensity, higher = more binding, comparable within an allelic series)	–	–	–	–	13.3 upbm affinity estimate (log intensity, higher = more binding, comparable within an allelic series)	12.9 upbm affinity estimate (log intensity, higher = more binding, comparable within an allelic series)	–	13.3 upbm affinity estimate (log intensity, higher = more binding, comparable within an allelic series)	–	–
ATTAATGC	–	–	–	–	–	11.7 upbm affinity estimate (log intensity, higher = more binding, comparable within an allelic series)	–	–	–	–	–	–	–
ATAATTGG	–	14 upbm affinity estimate (log intensity, higher = more binding, comparable within an allelic series)	11.5 upbm affinity estimate (log intensity, higher = more binding, comparable within an allelic series)	–	–	11.9 upbm affinity estimate (log intensity, higher = more binding, comparable within an allelic series)	–	14.1 upbm affinity estimate (log intensity, higher = more binding, comparable within an allelic series)	13.7 upbm affinity estimate (log intensity, higher = more binding, comparable within an allelic series)	–	13.4 upbm affinity estimate (log intensity, higher = more binding, comparable within an allelic series)	–	–
AATTATAA	–	13.7 upbm affinity estimate (log intensity, higher = more binding, comparable within an allelic series)	11.4 upbm affinity estimate (log intensity, higher = more binding, comparable within an allelic series)	–	–	–	–	13.4 upbm affinity estimate (log intensity, higher = more binding, comparable within an allelic series)	13 upbm affinity estimate (log intensity, higher = more binding, comparable within an allelic series)	–	13.3 upbm affinity estimate (log intensity, higher = more binding, comparable within an allelic series)	–	–
AATTAGTG	11.9 upbm affinity estimate (log intensity, higher = more binding, comparable within an allelic series)	13.9 upbm affinity estimate (log intensity, higher = more binding, comparable within an allelic series)	11.2 upbm affinity estimate (log intensity, higher = more binding, comparable within an allelic series)	11.7 upbm affinity estimate (log intensity, higher = more binding, comparable within an allelic series)	12.8 upbm affinity estimate (log intensity, higher = more binding, comparable within an allelic series)	12.3 upbm affinity estimate (log intensity, higher = more binding, comparable within an allelic series)	13.1 upbm affinity estimate (log intensity, higher = more binding, comparable within an allelic series)	13.5 upbm affinity estimate (log intensity, higher = more binding, comparable within an allelic series)	13.2 upbm affinity estimate (log intensity, higher = more binding, comparable within an allelic series)	12.6 upbm affinity estimate (log intensity, higher = more binding, comparable within an allelic series)	13.3 upbm affinity estimate (log intensity, higher = more binding, comparable within an allelic series)	12.8 upbm affinity estimate (log intensity, higher = more binding, comparable within an allelic series)	11.6 upbm affinity estimate (log intensity, higher = more binding, comparable within an allelic series)
CCCAGGCG	–	–	–	–	7.06 upbm affinity estimate (log intensity, higher = more binding, comparable within an allelic series)	–	10.1 upbm affinity estimate (log intensity, higher = more binding, comparable within an allelic series)	–	–	–	–	–	–
TAATTGGA	11.7 upbm affinity estimate (log intensity, higher = more binding, comparable within an allelic series)	14 upbm affinity estimate (log intensity, higher = more binding, comparable within an allelic series)	11.4 upbm affinity estimate (log intensity, higher = more binding, comparable within an allelic series)	–	12.5 upbm affinity estimate (log intensity, higher = more binding, comparable within an allelic series)	12 upbm affinity estimate (log intensity, higher = more binding, comparable within an allelic series)	–	14 upbm affinity estimate (log intensity, higher = more binding, comparable within an allelic series)	13.6 upbm affinity estimate (log intensity, higher = more binding, comparable within an allelic series)	–	13.4 upbm affinity estimate (log intensity, higher = more binding, comparable within an allelic series)	–	–
